# Laboratory results from PubChem BioAssay (NCI).
# The panel holds about 79,000 compounds, 15% with a hit somewhere; the sample as a whole holds those more often. A number with no mark means an inactive call. Calls of active or inactive are those of the source. Rule as the data show it: active = growth inhibition above about 70%; inactive = the rest.
# Assays:
# [1] = NCI Yeast Anticancer Drug Screen. Data for the rad50 strain (AID 155);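 also: 0% = growth of vehicle-only cultures of the same strain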; conditions: S. cerevisiae rad50 strain growth inhibition; at 50.0 µM; hits give high values
# Method in brief: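 Readout: growth inhibition relative to vehicle-treated cultures. Compound exposure was carried out in a genetically defined yeast strain deficient in DNA damage repair.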
# [2] = NCI Yeast Anticancer Drug Screen. Data for the sgs1 mgt1 strain (AID 161);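 also: 0% = growth of cultures given vehicle only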; conditions: S. cerevisiae sgs1 mgt1 strain, at 50.0 µM, hits give high values
# Method in brief: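 Yeast cells carrying a defined DNA-repair defect were exposed to test compounds. Growth inhibition was measured relative to vehicle-treated controls.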
# [3] = NCI Yeast Anticancer Drug Screen. Data for the cln2 rad14 strain (AID 165);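 also: 0% = growth equal to vehicle treated cultures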; conditions: S. cerevisiae cln2 rad14 strain, at 50.0 µM, hits give high values
# Method in brief: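 Yeast strain cln2 rad14, bearing defects in cell cycle control and DNA repair, serves as the test system; values reflect growth inhibition compared with vehicle.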
# [4] = NCI Yeast Anticancer Drug Screen. Data for the bub3 strain (AID 167); conditions: S. cerevisiae bub3 mutant strain, at 50.0 µM, hits give high values
# Method in brief: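 Readout: yeast growth inhibition, expressed relative to vehicle-only wells. The test organism is a mutant strain from a panel with lesions in DNA repair or checkpoint genes.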
# [5] = NCI Yeast Anticancer Drug Screen. Data for the mlh1 rad18 strain (AID 175); conditions: S. cerevisiae mlh1 rad18 strain growth inhibition; at 50.0 µM; hits give high values
# Method in brief: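 Steps: expose repair-defective yeast to compound; measure growth; express inhibition against vehicle-treated controls.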
# [6] = NCI Yeast Anticancer Drug Screen. Data for the mec2-1 strain (AID 157); conditions: S. cerevisiae mec2-1 strain, at 50.0 µM, hits give high values
# Method in brief: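 Using mec2-1 yeast: add compound, measure growth, express inhibition versus vehicle-treated cultures.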
Compound,growth inhibition [1],growth inhibition [2],growth inhibition [3] [%],growth inhibition [4] [%],growth inhibition [5],growth inhibition [6] [%]
CC/C(=N/O)C(C)C(=O)CCC(=O)Nc1ccc(Cl)cc1 (stereo not drawn),-11.6%,0.15%,7.35,8.15,-5.65%,
NCCN=C(N)C(N)=NCCN,19.1%,-2.35%,-54.5,7.45,8.1%,
CC(=O)OC1CC2(c3ccccc3)C(=O)c3ccccc3N2O1 (stereo not drawn),27.2%,-11.8%,-12.7,10.2,19.6%,
CCCNN(CCC)C(N)=O,0.6%,-5.75%,2.75,24.1,-7.25%,
CCOC(=O)c1cnc2cc3c(cc2c1Nc1cccc(C)c1)OCO3,-9.9%,-5.85%,-57.8,-1.45,-6%,
Cc1csc(NNC(N)=O)n1,1.65%,-63.5%,-14,-42.9,-27.4%,
Cc1ccc(N=C2N=C(N3CC(C)OC(C)C3)c3ccccc32)cc1 (stereo not drawn),-12.9%,-15.6%,-7.8,0,-21.4%,
N#CC[N+]1(Cc2ccccn2)CCCC1,-4.5%,-13.8%,,-2.5,-7.8%,
C/C(=N\NC(=O)C(N)=O)c1c(O)cc(C)oc1=O,-29.1%,11.6%,-23.1,1.8,15.7%,
CCOC(=O)C[N+]1(C)CCC(O)CC1 (stereo not drawn),3.15%,-2.55%,-0.45,16.6,7.55%,
O=Nc1ccc(Cl)cc1,-7.1%,-10.3%,7.15,14.9,8.45%,
CN=S(=O)(OC/C=C/COS(=O)(=NC)c1ccc(C)cc1)c1ccc(C)cc1 (stereo not drawn),-17.9%,-24.1%,-8.55,-10.4,-26.3%,
Cc1c(Cl)cccc1NC(=O)C(=O)C(C(=O)c1ccccc1-c1ccccc1)C1OC(=O)c2ccccc21 (stereo not drawn),-31.9%,-14.3%,-41.8,11.9,-23%,
CC(=O)CC(=O)Nc1cccc(NC(=O)CC(C)=O)c1,-16.4%,-10.6%,3.85,-5.8,-20.6%,
CC(=O)Nc1ccc(S(=O)(=O)/C(=C\c2ccc(Cl)o2)c2ccc([N+](=O)[O-])o2)cc1,90.1% (active),92.9% (active),57.5,61.4,92.7% (active),
O=c1[nH]c2ccccc2c(=O)n1CCCN1CCN(c2cccc(Cl)c2)CC1,22%,33.8%,-23.4,15.8,14.8%,
Cn1nc(Br)c(=O)n(C)c1=O,-17.9%,-14.8%,-3.15,1.7,-10.4%,
O=C(C[n+]1ccccc1)c1cc2c(c3ccccc13)CCCC2,3.3%,36.3%,20.8,-4.6,19.5%,
CCOC(=O)Nc1cccc(Cl)c1,10.9%,18.9%,9.65,-7.35,22.1%,
COc1cc2c(c(Cl)c1OC)CCN(C)CC2c1ccccc1 (stereo not drawn),-5.25%,-13.9%,-9.5,-1.45,1.85%,
Nc1nc(SCc2ccccc2Cl)cc(C(=O)O)n1,31.6%,47.2%,4.15,44,53%,
CC(NNC(=S)N1CCC(c2ccccc2)CC1)c1ccc2ccccc2n1 (stereo not drawn),-48.9%,29.9%,11.5,-2,26.9%,
CCCCCCCN1C=CCC(S(=O)(=O)N2CCOCC2)=C1,-15.7%,-11.4%,3.85,-16.8,-2%,
Cc1cccc(NCc2ccncc2)n1,19.2%,26.8%,2.15,1.85,6.75%,

Compound,growth inhibition [1],growth inhibition [2],growth inhibition [3] [%],growth inhibition [4] [%],growth inhibition [5],growth inhibition [6] [%]
CC1S/C(=N\N=C\c2ccc(Cl)cc2)N=C1c1c(O)c2ccccc2oc1=O (stereo not drawn),13.2%,57.4%,-7.5,7.65,45.9%,
CC1(C(=O)O)CCCC1C(CCC(=O)O)C(=O)O (stereo not drawn),-13.8%,0.55%,-19.6,-6.9,-35.1%,
O=c1[nH]c(-c2ccc(Cl)cc2)cs1,-1.25%,-7%,-5.65,-19.9,-16.1%,
C=C(Cl)C(Cl)(CBr)CCC(Br)C(C)(C)Cl (stereo not drawn),20.6%,51.5%,22.4,42.6,-22.8%,
C/C=C(/C)C(=O)OC1CC(C)=CC(OC(=O)/C(C)=C\C)[C@]2(C)C1[C@](O)(C(C)C)C[C@H]2OC(C)=O (stereo partly drawn),41%,28.2%,30.2,24.9,49.4%,
CCCCCCC1(C=O)NC(=O)NC1=O (stereo not drawn),4.2%,-11.2%,-14.1,-4.6,-1.35%,
CC1(C)CCc2cc3c(O)c(-c4ccccc4)c(=O)oc3cc2O1,-9.45%,-0.65%,-17.2,-5.75,7.45%,
CN(C)c1ccc(C2(c3ccc(N(C)C)cc3)NNC(=O)c3cc(N(C)C)ccc32)cc1,21.4%,13.2%,16.8,-3.15,1.8%,
CC(C(=O)n1c2ccccc2c2ccccc21)N(c1ccccc1)c1ccccc1 (stereo not drawn),-16.8%,-30.2%,9.15,-29.4,-19.6%,
Cc1cc(Br)cc(C)c1NC(=O)C(=O)CC(=O)c1sc(-n2nc(-c3ccccc3)cc2-c2ccccc2)nc1C,5.7%,-32.5%,28.5,33.8,15.7%,
Nc1cccc(Oc2ccc([N+](=O)[O-])cc2)c1,,,17.2,32.5,24.7%,25
CC1Cn2c(nccc2=O)S1 (stereo not drawn),,-33.4%,1.9,3.5,-29.1%,-14.2
CC[N+](C)(CC)Cc1ccc([NH-])c([NH-])c1.[Cl][Pt+2][Cl],,36%,37.2,-13.7,28.4%,27.4
CC(C)OC1(c2ccccc2)OC(c2ccccc2)=CC1=O (stereo not drawn),,-12.1%,-7.4,14.1,-0.8%,-17.1
CN(C)c1nc2oc(-c3ccccc3)c(-c3ccccc3)c2c2nncn12,,2.9%,16.9,12.1,-22.5%,7.45
CC(C)=CCCc1ccc2c(c1)C(=O)c1cc3c(cc1C2=O)OCO3,,21.1%,9.6,10.6,-2.1%,15.1
O=C(CCCCl)c1ccc(O)cc1,,2.75%,11.8,-17.6,0.1%,-36
CN=C1N[N+]2=CCCCC2S1 (stereo not drawn),,19.7%,0.75,2.4,13.3%,3.35
CC(=O)OCC1OC(Cl)C(OC(=O)C(Cl)(Cl)Cl)C(OC(C)=O)C1OC(C)=O (stereo not drawn),,-13.6%,-0.95,-2.65,-9.45%,0.2
CN(C)C(=O)Sc1ccc([N+](=O)[O-])cc1Cl,,5.7%,14.6,-4.3,16.8%,4.6
CC(=O)O[C@H]1CC[C@@]2(C)C(=CC[C@H]3[C@@H]4CC[C@H](c5cc(C(F)(F)F)n(C(C)=O)n5)[C@@]4(C)CC[C@@H]32)C1,,-40.6%,2.55,-19.6,12.4%,-6.7
CCOC1C=CCCC1 (stereo not drawn),,-6.35%,9.4,14.8,-14%,23.6
CCCCCCCCCCCCP(=O)(O)O,,-19.9%,-9.65,6.35,-10.9%,-24.1
